ClpP mod: qHTS Assay for Activators of ClpP. ATP-dependent Clp protease proteolytic subunit (Bacillus subtilis (strain 168)), P80244. purified B. subtilis ClpP, FRET peptide cleavage, 20 min. Potency, µM (highest dose often 57.5 µM), without a hit: at the top dose activity change, negative = active. 340,000 compounds, 1.9% hits. AID 651965, 2013; active means well fitted falling curve with a large enough effect; inconclusive means small, poorly fitted or top-dose-only effect; inactive means no such curve, though single readings can be large or run the other way; further: potency means the concentration at half of the fitted maximal effect; the source files actives as falling curves though it sought activators and does not explain the sign; nearly all actives have a fitted effect of over 65% in size
Target sequence (P80244 whole entry, looked up): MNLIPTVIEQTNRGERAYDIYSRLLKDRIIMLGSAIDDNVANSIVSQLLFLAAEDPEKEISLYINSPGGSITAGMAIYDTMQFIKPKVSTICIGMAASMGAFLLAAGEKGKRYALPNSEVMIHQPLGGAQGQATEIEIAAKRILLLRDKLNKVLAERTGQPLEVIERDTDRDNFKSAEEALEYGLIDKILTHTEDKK
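ClpP 10 microg/mL final, pH 8 Tris/KCl buffer with BSA, glycerol, Tween-20; compound pinned in; FRET-FV substrate; RT 20 min; Ex320/Em430; ΔFRET vs ADEP 5.8 microM, DMSO, no enzyme.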
TRPV1 potentiator: enhances activation of the human vanilloid receptor TRPV1; Q8NER1; TRPV1-expressing cells, Fluo-8 calcium influx, capsaicin EC20 potentiation; potentiation, % at 8.33 µM; 320,000 compounds, 0.02% hits; AID 540277; in the data active means potentiation above about 80%; inconclusive means between about 30% and that limit; further: 0% is about no effect
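Fluo-8 calcium influx in TRPV1-expressing cells, kinetic read (ex 480/em 520 nm). Compound added and read 3 min for agonist activity, followed by capsaicin at EC20 final and 2 min further read for enhancement.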
hERG WT inh: blocks the wildtype human KCNH2 potassium channel; Q12809; U2OS, BacMam KCNH2, thallium flux FluxOr; hits give low values; activity change, % at 1.84 µM; 340,000 compounds, 0.37% hits; AID 720551;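 active means maximum activity change below -70%; inconclusive means maximum activity change between -70% and -50%; inactive means maximum activity change above -50%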; further: on the % scale 0 is the no-effect control and ±100 the full control effect
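U2OS cells transduced with wild-type KCNH2 virus are loaded with FluxOr dye for 45 min, and thallium flux is measured in kinetic reads before and after stimulation buffer. Rate constants are normalized to DMSO controls.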
TRPV1 ag: human TRPV1 agonism. activation, % at 8.33 µM. TRPV1-expressing cells, Fluo-8 calcium influx, agonist mode. Q8NER1. 320,000 compounds, 0.19% hits. AID 540275; in the data active means activation above about 80%; inconclusive means between about 30% and that limit; further: 0% is about no effect
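Cells expressing TRPV1 were dye-loaded with Fluo-8 and read kinetically: 10 s baseline, 3 min after compound (agonist portion), then 2 min after EC20 capsaicin (allosteric enhancer portion). Calcium-bound dye fluorescence at 480/520 nm.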
KCNH2 3.1 block: KCNH2 3.1 (human) potassium channel inhibition; U2OS KCNH2 3.1, thallium flux FluxOr; hits give low values; activity change, % (tested at about 1.8 µM); 340,000 compounds, 0.95% hits; AID 720553;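 active means maximum activity change below -70%; inconclusive means maximum activity change from -70% to -50%; inactive means maximum activity change above -50%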;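 further: thallium influx rate constant from kinetic fluorescence after stimulation buffer; on the % scale 0 is the no-effect control and ±100 the full control effect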
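Thallium flux via FluxOr fluorescence (Red40 quencher, 45 min loading) in U2OS cells virally expressing the KCNH2 3.1 isoform (1.77 x 10^8 /mL virus, overnight at 37 C). Rate constants from 2-min kinetic reads post-stimulation, normalised to positive and negative controls.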
p53 reactivator: re-activators of mutant p53. AID 504706. 320,000 compounds, 0.063% hits. Potency, µM (highest dose often 92.2 µM), without a hit: at the top dose activity change, positive = activation, actives largely listed as activators. H1299 p53-A138V BP100-luciferase reporter, luminescence, 24 h; active means well fitted activation curve with a large enough effect; inconclusive means small, poorly fitted or top-dose-only effect; inactive means no such curve, though single readings can be large or run the other way; further: potency means the concentration at half of the fitted maximal effect; % of control where 0% means no effect; nearly all actives have a fitted effect of over 45% in size
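p53-null H1299 cells stably carrying temperature-sensitive p53-A138V and a BP100-luciferase reporter were pinned with compounds (4-point, 1:5 series) and held 24 hrs at 37 deg C. Luminescence was read 10 min after detection reagent.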
* hit, by the source's call; u = inconclusive; x = not tested or not shown. Hits are enriched below; roughly 2.6% of the tested compounds scored in any of these assays.

SMILES	ClpP mod	TRPV1 potentiator	hERG WT inh	TRPV1 ag	KCNH2 3.1 block	p53 reactivator
O=C(Cc1cccs1)NC1(C(=O)NC2CCCC2)CCCCC1	25.1µM*	-2.8	99.7	4.8	-12.5	-4.0%
CC(C)COC(=O)Cc1c(O)c2ccccc2[nH]c1=O	28.2µM*	x	-5.3	x	-13.5	7.4%
Cc1ccc(S(=O)(=O)N2CCC(CN3C(=O)c4cccc5cccc(c45)C3=O)CC2)cc1	25.1µM*	-2.6	-4.9	-0.8	-10.5	-4.3%
COc1cc(Cl)c(NS(=O)(=O)c2ccc(-c3cnc(C4CC4)o3)cc2)c(OC)c1	-10.3%	x	x	x	x	x
CCOc1cc(/C=N/NC(=O)CNc2cccc(C)c2)ccc1OC(=O)c1ccccc1	10µM*	9.3	-11.2	7.3	-11.9	-4.9%
C=CCOc1ccc(C2NC(=O)c3ccccc3O2)cc1OC (stereo not drawn)	u	x	-75.2*	x	6.0	x
CN(C)CCn1c2c(c(SCC(=O)Nc3ccc(F)cc3F)nc1=O)CCC2	-5.3%	x	x	x	x	x
COc1nc(=O)n(C2C=CC(=O)O2)cc1F (stereo not drawn)	-1.1%	x	-13.4	x	8.1	x
COc1ccc(C2Nc3ccccc3C(=O)N2c2ccc(C)cc2)cc1Cn1nnc2ccccc21 (stereo not drawn)	31.6µM*	15.4	4.4	2.4	1.3	47.2%
Cc1cccc(CCn2c(=O)c3ccccc3n(Cc3ccccc3C)c2=O)c1	-1.7%	x	x	x	x	x
CC(C)(C)c1ccc(CSc2nnc(-c3ccccc3NC(=O)c3ccccc3)o2)cc1	28.2µM*	15.9	4.5	-1.0	5.1	-0.4%
CCOC(=O)CC1(CC(=O)OCC)NC(=O)c2c(C)sc(C(=O)OCC)c2N1	35.5µM*	21.0	-2.7	7.6	-3.2	-10.7%
CCN(CC)c1ccc2c(C)c(CN3CCOCC3)c(=O)oc2c1	28.2µM*	-0.1	-4.7	9.0	3.1	36.6%
COc1ccccc1C1c2[nH]c3ccccc3c2C[C@H]2C(=O)N(C3CCN(Cc4ccccc4)CC3)CC(=O)N12 (stereo partly drawn)	-0.8%	23.9	-105.7*	-4.1	-36.6	-5.2%
CCN(CC)CCCNC(=O)CCc1c(C)n(CC)c2cc(-c3ccccc3OC)nn2c1=O	3.6%	-4.6	13.0	-2.0	4.3	1.5%
COc1cc2[nH]c(=O)n(CCCCCC(=O)NCCCN3CCOCC3)c(=O)c2cc1OC	22.4µM*	-10.5	-11.2	-5.1	-3.4	-3.5%
O=C(NCc1ccc(F)cc1)c1cccc(N2CCCS2(=O)=O)c1	-5.4%	x	x	x	x	x
COc1cc(CNC(=O)CCCC/C=C\C(C)C)ccc1O	x	-1.7	x	80.4*	x	x
CC(C)CCNC(=O)[C@@H](c1ccccc1)N1Cc2ccccc2C1=O	-3.5%	x	x	x	x	x
Cc1ccc(C)c(Cn2c3ccccc3c3cnn(CC(=O)NC(C)CCc4ccccc4)c(=O)c32)c1 (stereo not drawn)	-20.1%	x	x	x	x	x
Cc1cccc(C2Nc3ccccc3C(=O)N2c2ccc(F)cc2)n1 (stereo not drawn)	31.6µM*	u	19.9	4.4	4.0	14.7%
Cc1cc(NCCCN(C)C)n2nc(-c3cccs3)cc2n1	28.2µM*	-10.1	-2.0	2.6	1.0	-12.6%
CCOC(=O)c1cc2c(ccn2C)n1Cc1ccccc1C	u	-4.9	-27.0	16.6	-7.8	-3.0%
COc1cc(C)ccc1OCC(=O)NC1CCCCCC1	1.2%	-19.5	1.5	u	-15.1	u
Clc1ccc(CCNc2ncnc3c2c(-c2ccccc2)cn3-c2ccccc2)cc1	20µM*	x	x	x	x	x
SMILES	ClpP mod	TRPV1 potentiator	hERG WT inh	TRPV1 ag	KCNH2 3.1 block	p53 reactivator
COC(=O)c1ccc(C(=O)OC)c(NC(=O)c2cnn3c(C(F)F)cc(-c4ccc(C)cc4)nc23)c1	-7.1%	x	x	x	x	x
Cc1ccc(C(=O)O/N=C\c2ccc(N3CCCCC3)c([N+](=O)[O-])c2)cc1	0.2%	-10.7	-13.6	6.6	-77.2*	4.8%
Cc1cccc(OCc2nc(C#N)c(NCc3ccccc3Cl)o2)c1	-0.7%	x	x	x	x	x
Cc1ccc(S(=O)(=O)N2CCC(=O)N([C@H](COCc3ccc(Cl)c(Cl)c3)Cc3ccccc3)CC2)cc1	0.4%	x	x	x	x	x
Cc1ccc(S(=O)(=O)Oc2ccc(/C=C3/N=C(c4ccccc4)OC3=O)cc2)cc1	-14.4%	-5.1	-1.2	2.1	3.5	-1.1%
N#CCC(=O)N/N=C/c1ccc(Cl)cc1	x	-2.9	5.1	-0.1	-73.3*	-0.2%
COCCOc1ccc(C(F)(F)F)cc1NC(=O)c1ccccc1F	25.1µM*	-17.2	-7.3	u	-11.5	6.5%
O=C(Nc1nnc([C@@H]2C[C@H](O)[C@@H](CO)O2)s1)Nc1ccccc1F	0.9%	x	x	x	x	x
CC(C)(C)OC(=O)[C@H](Cc1ccccc1)NC(=O)c1nc[nH]c1C(=O)N[C@@H](Cc1ccccc1)C(=O)OC(C)(C)C	-4.2%	u	-5.2	13.6	-70.1*	-1.5%
O=C1c2ccccc2C(=O)N1c1cccc(O)c1	-1.0%	x	x	x	x	x
CCOc1cc2[nH]c(=O)n(Cc3ccccc3)c(=O)c2cc1OCC	12.6µM*	0.3	-0.2	1.2	-12.7	2.1%
CCOC(=O)c1ccc2[nH]c3c(c2c1)CCCC3C(=O)OCC (stereo not drawn)	u	-12.4	9.1	11.6	15.2	4.2%
CCOC(=O)C1(Cc2cccc(OC)c2)CCN(Cc2ccc(OC)c(O)c2)CC1	0.8%	-4.6	27.8	25.9	-77.1*	-4.4%
CCOC(=O)C1(CCOc2ccccc2)CCN(Cc2ccc(OC)c(COC)c2)CC1	-12.0%	1.1	-3.2	0.6	u	2.1%
CCCCCC(=O)Nc1ccc2oc(-c3cccnc3)nc2c1	15.8µM*	14.4	0.8	2.8	1.6	5.6%
CCOc1ccc(NC(=O)c2cnc(N3CCCCC3)c3ccccc23)cc1	-7.5%	x	x	x	x	x
CCn1c(NCc2cc(Br)ccc2NS(=O)(=O)c2ccc(C)cc2)nc2ccccc21	-4.7%	12.7	4.7	1.5	-81.9*	6.2%
CCCCN1C(=O)C(=O)c2cc(Cl)ccc21	-8.8%	x	2.1	x	-7.0	-7.7%
CCCOc1ccc(/C=C/C(=O)N2CCOCC2)cc1	-3.9%	-8.1	6.8	89.4*	-14.2	x
COc1cc2[nH]c(=O)n(CCCCCC(=O)NCCCN3CCC(C)CC3)c(=O)c2cc1OC	15.8µM*	-8.0	12.4	-1.0	2.9	-6.9%
Ic1ccc(N2CCN(Cc3c[nH]c4ncccc34)CC2)cc1	-5.9%	-9.2	-19.4	3.2	-79.3*	-7.2%
CCOC(=O)c1ccc(NC(=O)c2ccc(NC(=O)c3ccccc3)cc2)cc1	-11.0%	5.0	-11.4	-3.4	-6.3	-2.2%
CCOc1ccc(-c2cccc(NS(=O)(=O)c3ccccc3C(F)(F)F)c2)nn1	1.6%	x	x	x	x	x
Nc1nc(CSC(=S)N2CCOCC2)nc(Nc2ccc(F)cc2)n1	0.7%	-6.7	-1.7	u	-114.8*	u
c1ccc(Nc2c(-c3ccco3)nc3ccccn23)cc1	25.1µM*	9.9	-1.7	-3.1	0.6	9.0%
O=C(Nc1ccc(Cl)cc1Cl)[C@@H]1CC=C[C@@H]2CCN(Cc3ccccc3)C(=O)[C@@H]21	0.5%	x	x	x	x	x

High-throughput results: PubChem BioAssay, National Center for Advancing Translational Sciences (NCATS)
